ChEMBL document CHEMBL2218924, “A broad activity screen in support of a chemogenomic map for kinase signalling research and drug discovery” (Biochem J, 2013)

target: LIM domain kinase 1 (Homo sapiens) (UniProt P53667); conditions: at 10 µM
Sequence (P53667 whole entry, looked up, the tested form may be a part): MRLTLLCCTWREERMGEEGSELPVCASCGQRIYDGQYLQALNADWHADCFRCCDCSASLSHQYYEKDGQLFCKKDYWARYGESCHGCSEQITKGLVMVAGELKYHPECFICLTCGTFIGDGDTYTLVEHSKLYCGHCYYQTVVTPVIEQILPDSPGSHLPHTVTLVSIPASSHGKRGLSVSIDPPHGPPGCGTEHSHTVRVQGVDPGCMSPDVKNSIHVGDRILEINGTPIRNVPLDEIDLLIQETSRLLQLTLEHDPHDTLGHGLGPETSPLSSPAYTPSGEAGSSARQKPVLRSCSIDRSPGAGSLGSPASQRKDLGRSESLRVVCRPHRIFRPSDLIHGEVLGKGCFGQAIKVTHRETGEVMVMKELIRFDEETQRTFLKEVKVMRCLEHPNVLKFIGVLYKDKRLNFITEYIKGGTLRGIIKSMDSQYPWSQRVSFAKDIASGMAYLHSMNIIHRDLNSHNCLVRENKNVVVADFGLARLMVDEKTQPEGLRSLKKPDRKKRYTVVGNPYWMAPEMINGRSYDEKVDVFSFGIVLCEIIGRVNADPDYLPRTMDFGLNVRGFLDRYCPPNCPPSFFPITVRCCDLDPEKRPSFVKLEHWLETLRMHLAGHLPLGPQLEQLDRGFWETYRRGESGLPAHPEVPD

Q: NC(=O)c1ccc2[nH]c(-c3ccc(Oc4ccc(Cl)cc4)cc3)nc2c1 was tested. Which residual activity did it give?
A: 55%

Q: With Cc1nc(-c2ccccc2)c(-c2ccncc2)o1 as the compound, how does the residual activity read?
A: 86%

Q: CCOc1cc2ncnc(Nc3cccc(Br)c3)c2cc1OCC was tested. Which residual activity did it give?
A: 49%

Q: With CC(C)n1cnc2/c(=N/c3cccc(Cl)c3)nc(NCCO)[nH]c21 as the compound, how does the residual activity read?
A: 80%

Q: Nc1nc(Nc2ccc(S(N)(=O)=O)cc2)nn1C(=S)Nc1c(F)cccc1F was tested. Which residual activity did it give?
A: 2%

Q: How did the residual activity turn out when Cc1ccc(S(=O)(=O)/C=C/C#N)cc1 was run?
A: 92%

Q: For Ic1cccc(CSc2nnc(-c3ccncc3)o2)c1, which residual activity is on record?
A: 75%

Q: O=C1NC(=O)c2c1c1c3ccccc3[nH]c1c1[nH]c3cc(Br)ccc3c21 was tested. Which residual activity did it give?
A: 76%

Q: How did the residual activity turn out when O=C1NC(=O)/C(=C\c2ccc3nccnc3c2)S1 was run?
A: 81%

Q: CCN(CC)CCCCN1c2ccccc2Oc2ccc(Cl)cc21 was tested. Which residual activity did it give?
A: 98%

Q: COc1cccc(-c2cc(=O)c3ccccc3o2)c1N was tested. Which residual activity did it give?
A: 93%

Q: For O=C1c2ccccc2-[n+]2ccc3c([nH]c4ccccc43)c21, which residual activity is on record?
A: 88%

Q: With Oc1ccc(-c2nc(-c3ccc(F)cc3)c(-c3ccncc3)[nH]2)cc1 as the compound, how does the residual activity read?
A: 69%

Q: For Cc1nc2cc3nc(-c4cccs4)cnc3cc2n1C, which residual activity is on record?
A: 99%

Q: COc1ccc(C(=O)Nc2sc3c(c2C(N)=O)CCCC3)cc1OC was tested. Which residual activity did it give?
A: 86%

Q: Cn1cc(/C=C2\C(=O)Nc3ccc(S(N)(=O)=O)cc32)c2ccccc21 was tested. Which residual activity did it give?
A: 53%

Q: With Nc1ccc2ncnc(NCCc3ccc(Oc4ccccc4)cc3)c2c1 as the compound, how does the residual activity read?
A: 80%

Q: How did the residual activity turn out when CO[C@H]1C[C@@H]2CC[C@@H](C)[C@@](O)(O2)C(=O)C(=O)N2CCCC[C@H]2C(=O)O[C@H]([C@H](C)C[C@@H]2CC[C@@H](O)[C@H](OC)C2)CC(=O)[C@H](C)/C=C(\C)[C@@H](O)[C@@H](OC)C(=O)[C@H](C)C[C@H](C)/C=C/C=C/C=C/1C was run?
A: 91%

Q: For CCC(=O)Nc1ccc2ncnc(Nc3cccc(Br)c3)c2c1, which residual activity is on record?
A: 76%

Q: How did the residual activity turn out when O=C(Nc1cccc(Nc2cc(Nc3cccc(C(F)(F)F)c3)ncn2)c1)C1CC1 was run?
A: 31%

Q: With O=[N+]([O-])c1ccc(-c2nc(-c3ccc(F)cc3)c(-c3ccncc3)[nH]2)cc1 as the compound, how does the residual activity read?
A: 90%

Q: How did the residual activity turn out when O=c1c2ccccc2[nH]c(=S)n1CCN1CCC(=C(c2ccc(F)cc2)c2ccc(F)cc2)CC1 was run?
A: 93%

Q: COc1cc2ncnc(Nc3ccc(NC(=O)c4ccccc4)cc3)c2cc1OC was tested. Which residual activity did it give?
A: 56%

Q: Which residual activity does the source give for COc1ccc(OC)c2c(=S)c3ccccc3[nH]c12 here?
A: 88%

Q: O=C(O)c1ccc2c3c1cccc3c(=O)n1c3ccccc3nc21 was tested. Which residual activity did it give?
A: 89%

Q: Which residual activity does the source give for Cn1cnc2cc3c(Nc4cccc(Br)c4)ncnc3cc21 here?
A: 57%

Q: How did the residual activity turn out when COc1ccc(S(=O)(=O)N(CCO)c2ccccc2CN(C)C/C=C/c2ccc(Cl)cc2)cc1 was run?
A: 83%

Q: How did the residual activity turn out when CNc1cc2c(Nc3cccc(Br)c3)ncnc2cn1 was run?
A: 43%

Q: Which residual activity does the source give for COc1cc2ncnc(N3CCN(C(=O)Nc4ccc(Oc5ccccc5)cc4)CC3)c2cc1OC here?
A: 14%

Q: For O=C(Nc1cccc(Nc2nccc(Nc3cccc(C(F)(F)F)c3)n2)c1)C1CC1, which residual activity is on record?
A: 4%

Q: How did the residual activity turn out when c1ccc(-c2n[nH]cc2-c2ccnc3ccccc23)nc1 was run?
A: 74%

Q: How did the residual activity turn out when O=c1cc(-c2cccc3c2Sc2ccccc2S3)oc(N2CCOCC2)c1 was run?
A: 92%

Q: O=Nc1c(-c2c(O)[nH]c3ccccc23)[nH]c2ccccc12 was tested. Which residual activity did it give?
A: 21%

Q: Which residual activity does the source give for Nc1n[nH]c2nnc(-c3c(-c4ccccc4)nn4ccccc34)cc12 here?
A: 85%

Q: For CC(=O)O/N=C1\C(=C2\C(=O)Nc3cc(Br)ccc32)Nc2ccccc21, which residual activity is on record?
A: 50%

target: T1, Serine/threonine-protein kinase STK11 (Homo sapiens) (UniProt Q15831); conditions: at 1 µM
T1 sequence (whole entry): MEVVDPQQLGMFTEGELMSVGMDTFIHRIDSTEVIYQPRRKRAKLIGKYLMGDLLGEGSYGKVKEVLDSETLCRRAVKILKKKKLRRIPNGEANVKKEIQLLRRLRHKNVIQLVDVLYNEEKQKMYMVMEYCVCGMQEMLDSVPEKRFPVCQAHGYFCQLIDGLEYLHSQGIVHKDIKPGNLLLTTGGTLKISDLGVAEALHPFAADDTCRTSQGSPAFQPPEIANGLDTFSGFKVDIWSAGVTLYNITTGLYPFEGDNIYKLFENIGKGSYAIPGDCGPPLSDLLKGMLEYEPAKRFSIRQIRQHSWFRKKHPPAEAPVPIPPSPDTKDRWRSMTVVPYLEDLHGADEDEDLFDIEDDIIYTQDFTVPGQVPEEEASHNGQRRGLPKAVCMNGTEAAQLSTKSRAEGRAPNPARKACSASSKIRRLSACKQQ

Q: How did the residual activity turn out when NC(=O)c1ccc2[nH]c(-c3ccc(Oc4ccc(Cl)cc4)cc3)nc2c1 was run?
A: 103%

Q: For Cc1nc(-c2ccccc2)c(-c2ccncc2)o1, which residual activity is on record?
A: 111%

Q: CCOc1cc2ncnc(Nc3cccc(Br)c3)c2cc1OCC was tested. Which residual activity did it give?
A: 98%

Q: With CC(C)n1cnc2/c(=N/c3cccc(Cl)c3)nc(NCCO)[nH]c21 as the compound, how does the residual activity read?
A: 96%

Q: For Nc1nc(Nc2ccc(S(N)(=O)=O)cc2)nn1C(=S)Nc1c(F)cccc1F, which residual activity is on record?
A: 87%

Q: Which residual activity does the source give for Cc1ccc(S(=O)(=O)/C=C/C#N)cc1 here?
A: 94%

Q: With Ic1cccc(CSc2nnc(-c3ccncc3)o2)c1 as the compound, how does the residual activity read?
A: 96%

Q: How did the residual activity turn out when O=C1NC(=O)c2c1c1c3ccccc3[nH]c1c1[nH]c3cc(Br)ccc3c21 was run?
A: 96%

Q: For O=C1NC(=O)/C(=C\c2ccc3nccnc3c2)S1, which residual activity is on record?
A: 90%

Q: How did the residual activity turn out when CCN(CC)CCCCN1c2ccccc2Oc2ccc(Cl)cc21 was run?
A: 103%

Q: Which residual activity does the source give for COc1cccc(-c2cc(=O)c3ccccc3o2)c1N here?
A: 103%

Q: How did the residual activity turn out when O=C1c2ccccc2-[n+]2ccc3c([nH]c4ccccc43)c21 was run?
A: 100%

Q: Which residual activity does the source give for Oc1ccc(-c2nc(-c3ccc(F)cc3)c(-c3ccncc3)[nH]2)cc1 here?
A: 108%

Q: For Cc1nc2cc3nc(-c4cccs4)cnc3cc2n1C, which residual activity is on record?
A: 97%

Q: How did the residual activity turn out when COc1ccc(C(=O)Nc2sc3c(c2C(N)=O)CCCC3)cc1OC was run?
A: 104%

Q: How did the residual activity turn out when Cn1cc(/C=C2\C(=O)Nc3ccc(S(N)(=O)=O)cc32)c2ccccc21 was run?
A: 103%

Q: Nc1ccc2ncnc(NCCc3ccc(Oc4ccccc4)cc3)c2c1 was tested. Which residual activity did it give?
A: 105%

Q: Which residual activity does the source give for CO[C@H]1C[C@@H]2CC[C@@H](C)[C@@](O)(O2)C(=O)C(=O)N2CCCC[C@H]2C(=O)O[C@H]([C@H](C)C[C@@H]2CC[C@@H](O)[C@H](OC)C2)CC(=O)[C@H](C)/C=C(\C)[C@@H](O)[C@@H](OC)C(=O)[C@H](C)C[C@H](C)/C=C/C=C/C=C/1C here?
A: 101%

Q: Which residual activity does the source give for CCC(=O)Nc1ccc2ncnc(Nc3cccc(Br)c3)c2c1 here?
A: 96%

Q: With O=C(Nc1cccc(Nc2cc(Nc3cccc(C(F)(F)F)c3)ncn2)c1)C1CC1 as the compound, how does the residual activity read?
A: 102%

Q: Which residual activity does the source give for O=[N+]([O-])c1ccc(-c2nc(-c3ccc(F)cc3)c(-c3ccncc3)[nH]2)cc1 here?
A: 98%

Q: With O=c1c2ccccc2[nH]c(=S)n1CCN1CCC(=C(c2ccc(F)cc2)c2ccc(F)cc2)CC1 as the compound, how does the residual activity read?
A: 123%

Q: For COc1cc2ncnc(Nc3ccc(NC(=O)c4ccccc4)cc3)c2cc1OC, which residual activity is on record?
A: 108%

Q: COc1ccc(OC)c2c(=S)c3ccccc3[nH]c12 was tested. Which residual activity did it give?
A: 97%

Q: O=C(O)c1ccc2c3c1cccc3c(=O)n1c3ccccc3nc21 was tested. Which residual activity did it give?
A: 107%

Q: For Cn1cnc2cc3c(Nc4cccc(Br)c4)ncnc3cc21, which residual activity is on record?
A: 101%

Q: COc1ccc(S(=O)(=O)N(CCO)c2ccccc2CN(C)C/C=C/c2ccc(Cl)cc2)cc1 was tested. Which residual activity did it give?
A: 100%

Q: How did the residual activity turn out when CNc1cc2c(Nc3cccc(Br)c3)ncnc2cn1 was run?
A: 99%

Q: With COc1cc2ncnc(N3CCN(C(=O)Nc4ccc(Oc5ccccc5)cc4)CC3)c2cc1OC as the compound, how does the residual activity read?
A: 99%

Q: With O=C(Nc1cccc(Nc2nccc(Nc3cccc(C(F)(F)F)c3)n2)c1)C1CC1 as the compound, how does the residual activity read?
A: 100%

Q: For c1ccc(-c2n[nH]cc2-c2ccnc3ccccc23)nc1, which residual activity is on record?
A: 96%

Q: How did the residual activity turn out when O=c1cc(-c2cccc3c2Sc2ccccc2S3)oc(N2CCOCC2)c1 was run?
A: 95%

Q: Which residual activity does the source give for O=Nc1c(-c2c(O)[nH]c3ccccc23)[nH]c2ccccc12 here?
A: 83%

Q: Nc1n[nH]c2nnc(-c3c(-c4ccccc4)nn4ccccc34)cc12 was tested. Which residual activity did it give?
A: 91%

Q: For CC(=O)O/N=C1\C(=C2\C(=O)Nc3cc(Br)ccc32)Nc2ccccc21, which residual activity is on record?
A: 98%
